In all, about 360,000 compounds went through this assay and about 17,000 (4.7%) were called active. Roughly 5% stayed inconclusive and do not appear here. Many of the other results were omitted from the sample, so actives are more common in it than they were. Values without a mark were called inactive. No stated cut-off is given here; in the data, active means activity change below about -50%; inconclusive means mostly about -30% to -49%; inactive means weaker than that.
On the % scale 0 is the no-effect control and ±100 the full control effect.

The nature of this test: qHTS for Inhibitors of Inflammasome Signaling: IL-1-beta AlphaLISA Primary Screen. The settings on record: THP-1 LPS/ATP IL-1B secretion, 16 h, at 57.5 µM, hits give low values. From the text:
Inflammasomes are a set of intracellular multi-protein complexes that enable autocatalytic activation of inflammatory caspases and drive the innate immune response to counter harmful agents. […] A qHTS assay, based on AlphaLISA technology, was developed to screen the Molecular Libraries Small Molecule Repository (MLSMR) to look for novel inflammasome inhibitors. The assay detects IL-1B using AlphaLISA anti-IL-1B acceptor and donor beads. A decreased emission signal, indicating reduced IL-1B secretion, is the desired outcome for this assay. NIH Chemical Genomics Center [NCGC] NIH Molecular Libraries Probe Centers Network [MLPCN] MLPCN Grant: MH095513 Assay Provider: Shyam Biswal Ph.D., Johns Hopkins University Immunity. 2012 Jul 27;37(1):85-95. PMID: 22819042 [2] Curr Pharm Des. 2012;18(16):2320-8. PMID: 22390695
Three microliters containing 3000 THP-1 cells were dispensed into the wells of solid, white, tissue culture treated Greiner 1,536-well plates. Library compounds and positive control, Glyburide, were pin-transferred (23 nL) by a Kalypsys pin-tool equipped with a 1,536-pin array, resulting in final compound concentration ranges of 2.5 nM to 57.5 uM. After 1 hr of cell culture incubation (37 °C, 5% CO2), 1 microL of 1 microg/mL lipopolysaccharide (250 ng/mL, final) and 5 mM ATP (1.25 mM, final) were added to stimulate the cells. After 16 hr of cell culture incubation with the compounds, 1.5 uL of anti-IL-1B acceptor beads (6 ug/mL, final) and biotinylated antibody (0.6 nM, final) were added to the plate, followed by a 1 hr incubation at ambient temperature. To detect the secreted IL-1B, 1.5 uL of AlphaLISA SA-Donor beads (24 ug/mL, final) were added, followed by 30 min of incubation in the dark at ambient temperature. The AlphaLISA signal was read by a PerkinElmer EnVision plate reader with an ultrasensitive luminescence detector and 1536 Plate HTS AlphaScreen aperture (excitation of 680nm and emission of 615nm).
As for `CCOc1ccc(-c2cc(C)[n+](CCN(CC)CC)c(-c3ccc(OCC)cc3)c2)cc1`, the activity change is -82.5% (active).

Turning to `c1ccc(N2Cc3ccccc3-n3nncc3C2)nc1`, the activity change was 12.3%.

In the case of `C[N+]1(C)CCOC(O)(c2ccc(-c3ccc(C4(O)C[N+](C)(C)CCO4)cc3)cc2)C1` (configuration not stated), the activity change is 7.41%.

Consider `CN1CCC(OC(=O)c2cccc(F)c2)CC1`, for which the activity change is -22%.

`c1cncc(CNC2=NCCC2)c1`: the activity change was 34.2%.

For `Clc1cccc(Cl)c1Cl`, the activity change is -12.8%.

In the case of `C[C@H]1CN([C@@H](C)CO)C(=O)CCCn2nncc2CO[C@H]1CN(C)C(=O)Oc1cccc2ccccc12`, the activity change was 24.1%.

Regarding `O=c1c2ccccc2[nH]c(=S)n1-c1cccc(Cl)c1`, the activity change was 25.2%.

With `COc1ccccc1N=Nc1c(O)[nH]c(=S)[nH]c1=O`, the activity change was 56.6%.

In the case of `CC12CCC3C(CCC4CC(=O)CCC43C)C1CC(=NO)C2=O` (configuration not stated), the activity change was -101% (active).

Regarding `O=C1C2CCN(CC2)C1(CO)CO`, the activity change is -9.66%.

As for `CC(C)(C)[C@]1(O)C[C@@H]2OC(=O)C[C@@]23C(=O)O[C@@H]2OC(=O)[C@H](O)[C@]213`, the activity change is -4.02%.

In the case of `O=c1c2ccccc2nc(-c2ccccc2)n1-c1ccccn1`, the activity change was 17.2%.

Regarding `COc1ccccc1NC(=O)N1C[C@@H]2C[C@@H](C1)c1cccc(=O)n1C2`, the activity change is 1.98%.

Regarding `O=C(COC(=O)c1ccccc1)Nc1ccc(Cl)cc1C(=O)c1ccccc1`, the activity change is 15.9%.

Take `CC(C)c1ccc(OCC(=O)N2CCCN(C)CC2)cc1`: the activity change was -17.5%.

`COC(=O)C[C@H]1CC[C@H]2NC[C@@H](O)COC[C@@H]2O1`: the activity change is 0%.

`CC(C)CN1Cc2cc(N3CCCCC3)ccc2-n2nncc2C1`: the activity change was -4.66%.

As for `COc1cccc(N2C(=O)NC(=O)/C(=C\c3ccc([N+](=O)[O-])s3)C2=O)c1`, the activity change was -0.584%.

For the molecule `CC1=CC(=Cc2sc3ccccc3[n+]2C)C=C(C)O1`, the activity change was -51.7% (active).

In the case of `Cc1ccc(OC(=O)N(C)C[C@@H]2OCc3cnnn3CCCC(=O)N([C@H](C)CO)C[C@@H]2C)cc1`, the activity change is 37.1%.

In the case of `O=C(NC1CCCCC1)N1Cc2cc(N3CCCCC3)ccc2-n2nncc2C1`, the activity change was -7.47%.

`CC(=CCOc1ccc2ccc(=O)oc2c1)C1=CC(=O)C(C)(C)O1`: the activity change was -91.3% (active).

For `COC(=O)COc1cc(C)cc2oc(=O)c3c(c12)CCCC3`, the activity change was 22.7%.

`Cc1ccc(-n2c(C)cc(/C=C3\C(=O)NC(=O)N(C)C3=O)c2C)cc1C`: the activity change is -4.58%.

In the case of `Cc1cc(C=C2C(=O)NC(=O)NC2=O)c(C)n1-c1ccncc1`, the activity change was -12.3%.

For `CC12CCC(O)CC1CCC1C2CCC2(C)C(C(=O)CC(O)C(F)(F)F)CCC12` (configuration not stated), the activity change was 15.6%.

Take `O=C(O)C1CSC(c2cccnc2)N1` (configuration not stated): the activity change is 0%.

Take `CCOc1ccc(C2SCC(=O)Nc3c2c(C)nn3C2CCOC(C)(C)C2)cc1` (configuration not stated): the activity change was 13.7%.

As for `C=C(C)C1(CCCC)C(=O)NC(=S)NC1=O`, the activity change is 11.5%.

Regarding `CC(=O)OC1C2(CC3N4C(=O)C5(CO)SSC4(CC31O)C(=O)N5C)OC(C)C(C)(C)C2=O` (configuration not stated), the activity change was -104% (active).

For the molecule `C[C@H]1CN([C@@H](C)CO)C(=O)CCCn2nncc2CO[C@H]1CN(C)C(=O)Oc1ccccc1`, the activity change was 16.8%.

In the case of `C[C@]12CCC3C(CC[C@H]4[C@H](O)[C@H](O)CC[C@]34C)C1CCC2=O` (some centres not stated), the activity change is 8.07%.

Take `O=C1NC(=O)N(c2ccccc2)C(=O)/C1=C/c1ccc([N+](=O)[O-])s1`: the activity change was -11.6%.

Turning to `CC(Cc1ccccc1)NCCC(c1ccccc1)c1ccccc1` (configuration not stated), the activity change was -64.4% (active).

In the case of `NCCc1ccc(S(=O)(=O)F)cc1`, the activity change was 13%.

With `Cn1c(C(=O)N2CCC(C(=O)N3CCC4(CC3)OCCO4)CC2)cc2sccc21`, the activity change is -11.3%.

`COc1cc(-n2c(=S)[nH]c3ccc(C)cc3c2=O)c(Cl)cc1Cl`: the activity change was 71.7%.

Consider `COC(=O)C1=C(c2ccccc2)C[C@@H]2CC[C@H]1N2C(=O)N1CCCCC1`, for which the activity change was -19.1%.

Consider `C[C@]12CCC3C(CC[C@H]4[C@H](O)[C@H](O)CC[C@]34C)C1CC[C@@H]2O` (some centres not stated), for which the activity change was 38.5%.

For `Cc1nc2ccccc2c(=O)n1-c1ccc(Cl)cc1Cl`, the activity change was -2.71%.

For the molecule `CC1=C(C(=O)Nc2ccccc2)SCCO1`, the activity change was 19.6%.

Take `Cn1c(O)c(C(=Nc2ccc(F)cc2)c2ccccc2)c(=O)n(C)c1=O`: the activity change is 3%.

With `CCOC(=O)CNC(=O)N1Cc2cc(N3CCCCC3)ccc2-n2nncc2C1`, the activity change was -5.99%.

`CCC/C(=N\O)c1c[nH]c2ccccc12`: the activity change is 23.8%.

For `CC1=C(C(=O)Nc2ccccc2)S(=O)(=O)CCO1`, the activity change is -86.7% (active).

As for `CN(C)CC1Oc2ccccc2OC1(O)c1ccccc1` (configuration not stated), the activity change is -101% (active).

In the case of `CN1CCN(C(=S)SCC(=O)Nc2ccc(Cl)cc2C(=O)c2ccccc2)CC1`, the activity change is -88% (active).

`Cn1cc(C(=O)OCC(=O)N2CCCC2)c2ccccc21`: the activity change is -12.4%.

As to `CCn1cc(CN2CCCC(C(=O)c3cccc(C(F)(F)F)c3)C2)cn1` (configuration not stated), the activity change was 10.1%.

For the molecule `COc1ccc2c(c1)NP(=S)(c1ccccc1)N2` (configuration not stated), the activity change was -12.5%.

Turning to `C[C@]12CCC3C(CC[C@H]4C[C@@H](O)CC[C@]34C)C1C[C@@H](O)[C@H]2O` (some centres not stated), the activity change was 24.7%.

`C[C@]12CCCCC1=CC(=O)C1C2CC[C@@]2(C)C1C[C@@H](F)[C@@H]2O` (some centres not stated): the activity change was 0.0265%.

As to `CN(C)c1ccc(/C=C2\CC3C4CC=C5CC(O)CCC5(C)C4CCC3(C)C2=O)cc1` (configuration not stated), the activity change was 0.523%.

Turning to `CC(=O)C1(O)CCC2C3CCC4=C(Cl)C(=O)CCC4(C)C3CCC21C` (configuration not stated), the activity change is -20.8%.

On to `O=P(OC1=CCCCC1)(c1ccccc1)c1ccccc1`, for which the activity change was -4.62%.

Turning to `CC1CC=CCC12C(=O)NC(=S)NC2=O` (configuration not stated), the activity change was 5.3%.

For `CC(C)c1ccc(OCC(=O)N2CCN(C)CC2)c(Br)c1`, the activity change is 9.25%.

On to `COc1ccc(NC(=O)N2Cc3ccccc3-n3nncc3C2)cc1`, for which the activity change was -5.29%.

`CC1C2Cn3c(nc4ccccc43)C1N(C)O2` (configuration not stated): the activity change was 32.4%.

As to `COC(=O)C1=C(c2ccc(F)cc2OCc2ccccc2)C[C@@H]2CC[C@H]1N2C(=O)NCc1ccc(OC)c(OC)c1`, the activity change was -5.32%.

For the molecule `O=C1/C(=C\c2ccc3c(c2)OCO3)N2CCC1CC2`, the activity change is -14.8%.

In the case of `CC1(C)Cc2c(C#N)c(N3CCNCC3)nc(-c3ccco3)c2CS1`, the activity change is -50.4% (active).

On to `CCOC(=O)[C@]12Cc3cc(OC)ccc3[C@H]1N(C(C)C)C(=O)c1ccccc12`, for which the activity change was -125% (active).

With `COC(=O)C1=C(c2ccc(F)cc2OCc2ccccc2)C[C@@H]2CC[C@H]1N2C(=O)NCc1ccc(C(C)(C)C)cc1`, the activity change was -29.4%.

Consider `CC1CCC(N(C)C2CCN(C)CC2)CC1` (configuration not stated), for which the activity change was 0%.

For the molecule `CN1CCN(/N=C/c2c[nH]c3ccccc23)CC1`, the activity change is 7.92%.

Regarding `Cc1cc(-c2ccc(N)c(C)c2)ccc1N`, the activity change is -12.1%.

Regarding `O=C(c1cc(-c2ccncc2)nc2ccccc12)N1CCC2(CC1)OCCO2`, the activity change is 0%.

`c1ccc(C(CN2CCCCC2)c2ccccc2)cc1`: the activity change was -8.96%.

On to `CSCCC(c1nnnn1C(C)(C)C)N1CCC(n2c(=O)[nH]c3ccccc32)CC1` (configuration not stated), for which the activity change was -2.99%.

Consider `O=C(CN1CCCCC1)Nc1ccc(Br)cc1C(=O)c1ccccc1Cl`, for which the activity change was -8.15%.

On to `ClC(Cl)(Cl)c1ccccc1`, for which the activity change was -9.44%.

Turning to `CCNc1nc2[nH]c(=O)c3c(c2s1)OC(N)=C(C#N)C3c1cccs1` (configuration not stated), the activity change is -64% (active).

In the case of `O=C(C1CC(=O)N(C2CCCC2)C1)N1CCC2(CC1)OCCO2` (configuration not stated), the activity change was 13.5%.

For `COc1ccc(CNCCc2ccc3c(c2)OCO3)c(OC)c1OC`, the activity change was -11.8%.

Regarding `O=C(c1cc2nc(-c3ccccc3)cc(-c3ccccc3)n2n1)N1CCC2(CC1)OCCO2`, the activity change was -87.9% (active).

`Cc1ncoc1C(=O)NCC1=C(c2cccc3ccccc23)C[C@@H]2CC[C@H]1N2Cc1ccco1`: the activity change is -7.11%.

Consider `COC(=O)C1=C(c2ccc(F)cc2OCc2ccccc2)C[C@@H]2CC[C@H]1N2C(=O)NCc1ccc(Cl)cc1`, for which the activity change was -55.3% (active).

For `COc1cccc(C(c2nnnn2-c2ccc3c(c2)OCCO3)N2CCC3(CC2)C(=O)NCN3c2ccccc2)c1OC` (configuration not stated), the activity change is -6.07%.

`CC1([N+](=O)[O-])COP(=O)(Nc2ccc(F)cc2)OC1` (configuration not stated): the activity change is 15.6%.

As to `CC(=O)NC(=O)NC(C)Cc1ccccc1` (configuration not stated), the activity change was 11.5%.

For `CCC(=O)c1ccc(OCC(=O)N2CCN(CC(=O)Nc3ccc(C)cc3)CC2)cc1`, the activity change was 14.3%.

Turning to `CCOP(=S)(OCC)SCOC(=O)NCC(=O)OC`, the activity change was 0.573%.

`O=c1c2ccccc2nc(/C=C/c2ccc(F)cc2)n1-c1ccccc1O`: the activity change is -94.1% (active).

For the molecule `COc1ccc(Br)cc1CNCCc1cccc(Cl)c1`, the activity change was -72.2% (active).

For the molecule `O=C(c1ccccc1[N+](=O)[O-])N1CCC2(CC1)OCCO2`, the activity change is -4.53%.

Take `CC=C(C)C(=O)OC1CCN2CC=C(COC(=O)C(O)(C(C)OC)C(C)(C)O)C12` (configuration not stated): the activity change is 12.9%.

In the case of `COc1cc(C(=O)N2Cc3ccc(Br)cc3-n3nncc3C2)cc(OC)c1OC`, the activity change was -13.4%.

With `CC(c1ccccc1)(c1ccccc1)c1ccncc1`, the activity change is -63.6% (active).

As to `Cc1cccc(N2C(=O)NC(=O)/C(=C\c3cnn(-c4ccccc4)c3)C2=O)c1`, the activity change was -60% (active).

In the case of `COC(=O)[C@@H]1C(OC(=O)c2ccccc2)CC2CCC1N2C` (some centres not stated), the activity change is -10.2%.

For the origin of these results see PubChem BioAssay AID743279 (National Center for Advancing Translational Sciences (NCATS), 2014).
